Results: the supplement of paper PMC12636033
± gives the standard deviation of the averaged measurements. In all, about 33,000 sequences were measured (“E-score (rank enrichment, -0.5 to 0.5)”: median about -0.0075, highest 2% from about 0.23 on). This excerpt belongs to a sample that is enriched for the highest values.

tested on: WT Max(13-93) synthetic (M65Nle); test: PBM 8-mer E-score (E-score (rank enrichment, -0.5 to 0.5)); higher = stronger preferential binding
Method: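 Protein binding microarray (universal PBM chip covering all 10-mers in fixed probe flanks) with chemically synthesized human Max(13-93) bHLH-LZ analogs (not full-length Max) bearing noncanonical residues (hArg, Tha, Aib, Nle at 65) and aromatic Cys staples. Read-out per 8-mer (and its reverse complement): E-score (rank-based enrichment, -0.5 to 0.5) and Z-score of median probe intensity.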

Sequence | PBM 8-mer E-score
CCCATGCG | 0.187 ± 0.058
ATGCTTTA | 0.277 ± 0.0049
AGGTGGAT | 0.0366 ± 0.1
CGCCACGA | -0.137 ± 0.15
CATGCATC | 0.101 ± 0.018
GCACATAC | 0.0278 ± 0.096
AGGATGTG | -0.105 ± 0.014
TTACTAAA | 0.109 ± 0.064
ACTCCGAT | -0.0923 ± 0.047
ATGCGCAA | 0.1417 ± 0.00042
CACGCTCA | 0.0695 ± 0.057
GAGGATGC | -0.0499 ± 0.029
ATAACAAT | 0.168 ± 0.0023
ACAGTGTG | 0.116 ± 0.011
ACCCAGAG | -0.0559 ± 0.026
AACGTGGC | 0.218 ± 0.022
AAAGACAG | 0.091 ± 0.049
ACAGTATG | 0.135 ± 0.041
GTGTCCTA | -0.012 ± 0.016
CGCGGCAA | -0.139 ± 0.079
CCTCACAC | -0.0382 ± 0.027
GCATGCGA | 0.238 ± 0.0068
CTACGTGA | -0.0378 ± 0.094
GGCGGGAA | 0.0202 ± 0.047
ATTAATTA | 0.235 ± 0.13

Sequence | PBM 8-mer E-score
AAGGCCCA | -0.0696 ± 0.03
ACTGCATA | 0.0165 ± 0.043
CCAGGTAG | -0.0484 ± 0.088
TTGATAAA | 0.25 ± 0.021
AACTTGCA | 0.193 ± 0.046
ATATTAAG | 0.131 ± 0.02
AGGGCTAT | -0.0385 ± 0.038
AAGTGATC | 0.00227 ± 0.17
GCTTTTTA | 0.237 ± 0.16
TACGTGCA | 0.126 ± 0.094
CAGTGAGC | -0.263 ± 0.02
CGTGGCCC | 0.0336 ± 0.14
CCACGAGA | 0.0679 ± 0.15
ATATGTTC | 0.179 ± 0.0093
AACAACAC | 0.248 ± 0.025
ACATGCAC | 0.244 ± 0.065
CCGCCCGG | -0.265 ± 0.039
CCGTGGGC | -0.129 ± 0.18
CGCCCGGA | -0.201 ± 0.068
ACGTTATA | 0.241 ± 0.038
ATACATTG | 0.168 ± 0.05
CATGTTTA | 0.302 ± 0.07
GAATGTGA | 0.0246 ± 0.0085
ACATGTCC | 0.212 ± 0.03
ATTATCCC | 0.073 ± 0.014

Sequence | PBM 8-mer E-score
AATAATAC | 0.211 ± 0.029
AATATGTC | 0.0761 ± 0.1
GGTTTAAA | 0.233 ± 0.043
CATGATGG | -0.0865 ± 0.045
ATCATTTG | 0.0683 ± 0.013
GAGATAAC | 0.104 ± 0.025
CAACAGGC | -0.126 ± 0.031
CCTCCCCC | -0.0244 ± 0.2
ATGCAACG | 0.0584 ± 0.039
AAACAAAA | 0.284 ± 0.023
ATATATTA | 0.256 ± 0.08
AAACTATA | 0.144 ± 0.062
CTCATAGC | -0.112 ± 0.12
ATATATAA | 0.246 ± 0.086
AATTAAAG | 0.184 ± 0.068
ATGTTATC | 0.0836 ± 0.016
AGCACGCA | -5e-06 ± 0.0011
GAATTGCA | 0.06 ± 0.059
AACCCCCT | -0.12 ± 0.022
ACAGTATA | 0.134 ± 0.0089
CCGCTTAG | -0.158 ± 0.088
ACACGACA | 0.289 ± 0.1
CACCTGAA | 0.166 ± 0.075
ACGTAAAA | 0.0973 ± 0.0094
CAAACACG | 0.285 ± 0.064

Sequence | PBM 8-mer E-score
AAGCATGC | 0.312 ± 0.066
CGCGACAC | 0.045 ± 0.063
ATGGGCTA | 0.0445 ± 0.068
AGGGCGTA | 0.122 ± 0.028
AACCCCAT | 0.00208 ± 0.027
ATCACATG | 0.37 ± 0.017
CTACCCGC | -0.143 ± 0.13
AACGACGA | -0.113 ± 0.23
CCCACGGC | -0.024 ± 0.17
AACGAGAA | 0.242 ± 0.073
AAAGCGGT | 0.0199 ± 0.011
CAGTGAAC | 0.0267 ± 0.035
TATCATAA | 0.239 ± 0.1
CTAAAACA | -0.07401 ± 0.00047
TACATGCA | 0.196 ± 0.084
TCATGCGA | 0.034 ± 0.055
GTCTGGCA | -0.0283 ± 0.1
GAATTATA | 0.128 ± 0.074
CCCCGCCC | 0.369 ± 0.062
ACTACCAT | 0.0905 ± 0.098
GTGAGGGA | -0.116 ± 0.061
TCGCTACA | -0.0172 ± 0.075
GTTAACAA | 0.138 ± 0.024
ACGAGTCG | -0.0792 ± 0.021
ATAACAAC | 0.265 ± 0.079

Sequence | PBM 8-mer E-score
ATGATAAT | 0.251 ± 0.078
AAGAACAT | 0.2472 ± 0.0023
ACGTTGTC | 0.232 ± 0.011
CCATGCGA | 0.087 ± 0.11
CCAGCGGA | -0.175 ± 0.022
CTCCTGTC | -0.0511 ± 0.018
CGTATCTA | -0.0295 ± 0.068
AAGCGGGT | -0.0582 ± 0.061
AAACATAT | 0.144 ± 0.0056
AGCCTGGA | -0.148 ± 0.017
AGCCGAGG | -0.103 ± 0.058
TCTCGGAA | -0.232 ± 0.095
AGGTGGTC | -0.0706 ± 0.0051
CAGCGAGA | -0.174 ± 0.013
GATGTATA | 0.117 ± 0.02
CCACGAGC | -0.0509 ± 0.015
GATACAGC | 0.0628 ± 0.015
AAATATAC | 0.199 ± 0.028
AGATGTGG | 0.0747 ± 0.083
CACGAGGA | 0.217 ± 0.02
ATGACACG | 0.298 ± 0.039
ACGTGAGA | 0.208 ± 0.0048
GCAGTGAA | 0.0345 ± 0.11
CCATGGTC | 0.0328 ± 0.1
CATGTGAC | 0.3772 ± 0.0032

Sequence | PBM 8-mer E-score
GCAATGGC | 0.0112 ± 0.019
ACATTGTC | 0.19 ± 0.033
AGTGGAGG | 0.0658 ± 0.0029
ATATGACC | -0.0408 ± 0.015
GACATACA | 0.162 ± 0.037
AAAGGATG | 0.0585 ± 0.087
CTAAACAA | 0.0536 ± 0.046
AATGCAAC | 0.172 ± 0.014
GCATAACC | -0.0331 ± 0.022
ATGGTCTA | -0.0528 ± 0.067
GCATATGA | 0.138 ± 0.034
ATTCTAAG | 0.0595 ± 0.006
CGCGATGA | -0.0499 ± 0.057
CATAATAG | 0.241 ± 0.027
CACATGTA | 0.379 ± 0.0071
CGAGAACC | -0.00648 ± 0.079
CAGAGCGA | -0.0911 ± 0.044
CCTACTAA | -0.0419 ± 0.0019
CTGACCAA | -0.00243 ± 0.0086
GGTGGCAC | -0.131 ± 0.071
ACGCGCGA | 0.114 ± 0.066
ATATTAAT | 0.274 ± 0.059
AACAATTA | 0.248 ± 0.061
GATACCAC | 0.0906 ± 0.0058
ACACATCT | 0.0507 ± 0.12

Sequence | PBM 8-mer E-score
ATAAAATA | 0.244 ± 0.0078
CCAACGTC | -0.0188 ± 0.032
ATGCATTA | 0.265 ± 0.055
TAATGACA | 0.256 ± 0.013
AGATACAA | 0.126 ± 0.036
GGACCTCC | -0.149 ± 0.028
CTATGACA | 0.0275 ± 0.077
GCAAAGGA | 0.00898 ± 0.011
ACGCGTGA | 0.219 ± 0.081
ACTCGGTG | -0.111 ± 0.026
AACATGGA | 0.106 ± 0.052
ATCATCAC | 0.0578 ± 0.072
ACATGAAG | 0.0102 ± 0.026
ACATACGC | 0.0685 ± 0.056
ACAATCAC | 0.28 ± 0.016
CATGTTTC | 0.192 ± 0.017
AATGCGTA | 0.0374 ± 0.047
CGCTTCTA | -0.0256 ± 0.055
ATAATTTA | 0.228 ± 0.014
AAACTCAG | -0.0399 ± 0.035
ATAACCAG | 0.113 ± 0.031
CACACGTA | 0.0918 ± 0.056
AACAATAG | -0.112 ± 0.17
ACGTGGCA | 0.33 ± 0.0069
